Data from the supplement of paper PMC6518042.

System: Pectobacterium parmentieri SCC3193
Test: DuctApe activity index (growth/respiration on compound as sole nutrient source, blank-subtracted) (activity index (0-3)); higher = stronger utilization of the compound, active = 3 or more
Details: nutrient role (plate category): carbon
Experimental: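 Biolog Phenotype Microarray plates PM1, PM2A (carbon), PM3 (nitrogen) and PM4 (phosphorus/sulfur) inoculated with P. parmentieri SCC3193 in M9-C minimal salts medium with Biolog dye A, and read in the OmniLog for 46 h. Each well was tested in triplicate and the experiment was run twice. DuctApe computed a blank-subtracted activity index (AV, 0-3) from the mean curves; growth is positive at AV >= 3 and negative at AV <= 2.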

DuctApe activity index, inactive:
NCCCC[C@H](N)C(=O)O [L-Lysine] 0, OC[C@@H](O)[C@@H](O)[C@H](O)[C@@H](O)CO [D-Sorbitol] 0, CC[C@H](O)C(=O)O [a-Hydroxybutyric acid] 0, O=C1O[C@H](CO)[C@@H](O)[C@H]1O [D-Ribono-1,4-Lactone] 0, CO[C@@H]1O[C@H](C(=O)O)[C@@H](O)[C@H](O)[C@H]1O [b-Methyl-D-Glucuronic acid] 0, O=C(O)Cc1cccc(O)c1 [m-Hydroxyphenyl Acetic acid] 0, OC[C@H]1O[C@H](O[C@H]2[C@H](O)[C@@H](O)[C@H](O)O[C@@H]2CO)[C@H](O)[C@@H](O)[C@@H]1O [Maltose] 1, CC(N)=O [Acetamide] 0, C[C@H](N)C(=O)O [L-Alanine] 0, OC[C@@H]1OC(O)[C@@H](O)[C@H](O)[C@H]1O (stereo partly drawn) [L-Glucose] 0, NC(=O)[C@H]1O[C@@H](O)[C@H](O)[C@@H](O)[C@@H]1O [Glucuronamide] 0, CCC(C)N (centres undefined) [sec-Butylamine] 0, OC[C@@H](O)[C@@H](O)CO [i-Erythritol] 0, O=C1CC[C@@H](C(=O)O)O1 [a-Hydroxyglutaric acid-g-Lactone] 1, OC[C@@]12OC[C@@H](O1)[C@@H](O)[C@@H](O)[C@@H]2O [Sedoheptulosan] 0, CO[C@H]1O[C@H](CO)[C@@H](O)[C@H](O)[C@@H]1O [a-Methyl-D-Mannoside] 0, CC(=O)N[C@H]1[C@H]([C@H](O)[C@H](O)CO)OC(O)(C(=O)O)C[C@@H]1O (some centres undefined) [N-Acetyl-Neuraminic acid] 0, CC(=O)N[C@@H](CO)[C@@H](O)[C@H](O)[C@H](O)CO [N-Acetyl-D-Glucosaminitol] 0, CC1OC(O)C(O)C(O)C1O [L-Fucose] 0

DuctApe activity index, active:
O=C(O)[C@H]1OC(O)[C@H](O)[C@@H](O)[C@H]1O (stereo partly drawn) [D-Galacturonic acid] 3, OC[C@H]1O[C@H](OC[C@H]2O[C@H](O[C@]3(CO)O[C@H](CO)[C@@H](O)[C@@H]3O)[C@H](O)[C@@H](O)[C@@H]2O)[C@H](O)[C@@H](O)[C@H]1O [D-Raffinose] 3, OC[C@H]1O[C@H](OC[C@H]2OC(O)[C@H](O)[C@@H](O)[C@@H]2O)[C@H](O)[C@@H](O)[C@H]1O (stereo partly drawn) [D-Melibiose] 3

Same assay, conditions: nutrient role (plate category): nitrogen

DuctApe activity index, inactive:
NCCCC[C@H](N)C(=O)O [L-Lysine] 0, CC(C)[C@@H](N)C(=O)O [D-Valine] 0, NCCCCCC(=O)O [e-Amino-N-Caproic acid] 0, NCCc1c[nH]cn1 [Histamine] 0, CC(N)=O [Acetamide] 0, C[C@H](N)C(=O)O [L-Alanine] 0, Cc1c[nH]c(=O)[nH]c1=O [Thymine] 0, CCC(N)C(=O)O (racemic) [DL-a-Amino-N-Butyric acid] 1, NCCO [Ethanolamine] 0, C[C@H](N)C(=O)N[C@@H](CCC(N)=O)C(=O)O 1, NC(=O)[C@H]1O[C@@H](O)[C@H](O)[C@@H](O)[C@@H]1O [Glucuronamide] 2

Same assay, conditions: nutrient role (plate category): phosphate & sulphur

DuctApe activity index, inactive:
NCCS(=O)O [Hypotaurine] 1, N[C@@H](CS(=O)O)C(=O)O [L-Cysteine Sulfinic acid] 0, O=c1ccn([C@@H]2O[C@H](CO)[C@@H](O)[C@H]2OP(=O)(O)O)c(=O)[nH]1 [Uridine 2`-Monophosphate] 2, O=C(O)CP(=O)(O)O [Phosphono Acetic acid] 0, C[C@@H](OP(=O)(O)O)[C@H](N)C(=O)O [O-Phospho-L-Threonine] 2

DuctApe activity index, active:
Nc1ccn([C@@H]2O[C@H](CO)[C@@H](O)[C@H]2OP(=O)(O)O)c(=O)n1 [Cytidine 2`-Monophosphate] 3
